# Compound activity (PubChem BioAssay)
# ssDAF12 agonist – activators of S. stercoralis DAF-12 nuclear receptor. HEK293 ssDAF-12/GRIP1 lit1-tk-luc reporter, luminescence; % of 3 µM dafachronic acid response. 370,000 compounds, 1% hits. AID 652126. activation, % at 6.8 µM;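 active = activation above the mean over all tested compounds plus 3 SD, cut at about 0.9% in these data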
# hgDAF12 agonist – agonists of H. glycines DAF-12 nuclear receptor | HEK293 GAL4-hgDAF12 UAS-luciferase reporter, agonist luminescence; normalized to butyrate control | activation, % at 6.8 µM | 370,000 compounds, 1.8% hits;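 active = activation above a cutoff set at the mean of all screened compounds plus 3 SD, cut at about 10% in these data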
# SMARCA2 act – SMARCA2 function activation, primary screen; MG213 cells, MMTV-luciferase reporter, dexamethasone, overnight; activation, % at 9.1 µM; 370,000 compounds, 1% hits; AID 652017; in the data active = activation above about 7.8%
# DAX1 inh-1 – NR0B1 (DAX1) inhibition. P51843. HEK293 Gal4-DAX1 luciferase reporter, luminescence. inhibition, % at 6.75 µM. 340,000 compounds, 0.99% hits;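 active = inhibition above the mean over all tested compounds plus 3 SD, cut at about 4.2% in these data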;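 also: inhibition shows as a rise in luminescence from relieved DAX1 repression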
# Target sequence (P51843 207-470 limits assumed): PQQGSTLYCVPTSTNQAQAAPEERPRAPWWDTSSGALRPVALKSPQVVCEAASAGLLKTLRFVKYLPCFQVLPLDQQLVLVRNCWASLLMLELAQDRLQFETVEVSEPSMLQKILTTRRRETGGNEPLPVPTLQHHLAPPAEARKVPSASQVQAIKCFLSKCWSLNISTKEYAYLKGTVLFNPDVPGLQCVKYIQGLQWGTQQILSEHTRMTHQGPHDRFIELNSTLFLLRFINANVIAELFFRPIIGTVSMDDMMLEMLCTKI
# DAX1 inh-2 – DAX1 (NR0B1) inhibition, primary screen | HEK293T StAR-luciferase reporter, SF-1/DAX-1 repression relief | inhibition, % at 6.8 µM | 370,000 compounds, 1.1% hits;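 active = inhibition above the mean over all tested compounds plus 3 SD, cut at about 3.6% in these data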;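 also: higher inhibition means more luminescence from relief of DAX-1 repression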
# hcDAF12 agonist – H. contortus DAF-12 activation, primary screen; 370,000 compounds, 1.4% hits; AID 652067; activation, % at 6.8 µM; HEK293 hcDAF-12 lit1-tk-luc reporter, luminescence; 0% DMSO, 100% Δ7-dafachronic acid;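 active = activation above the mean of all tested compounds plus 3 SD, cut at about 5.5% in these data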
# DAX1 inh confirm – confirmation of human DAX1 (NR0B1) inhibitors; inhibition, % at 6.8 µM; HEK293T StAR-promoter luciferase reporter, SF-1/DAX-1 repression; shares compounds with DAX1 inh-2; 2,400 compounds, 87% hits;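 active = inhibition above the average of every tested compound plus 3 SD, cut at about 3.8% in these data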;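 also: active compounds raise luminescence by relieving repression of the StAR reporter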
# Target sequence (P51843 whole entry, looked up): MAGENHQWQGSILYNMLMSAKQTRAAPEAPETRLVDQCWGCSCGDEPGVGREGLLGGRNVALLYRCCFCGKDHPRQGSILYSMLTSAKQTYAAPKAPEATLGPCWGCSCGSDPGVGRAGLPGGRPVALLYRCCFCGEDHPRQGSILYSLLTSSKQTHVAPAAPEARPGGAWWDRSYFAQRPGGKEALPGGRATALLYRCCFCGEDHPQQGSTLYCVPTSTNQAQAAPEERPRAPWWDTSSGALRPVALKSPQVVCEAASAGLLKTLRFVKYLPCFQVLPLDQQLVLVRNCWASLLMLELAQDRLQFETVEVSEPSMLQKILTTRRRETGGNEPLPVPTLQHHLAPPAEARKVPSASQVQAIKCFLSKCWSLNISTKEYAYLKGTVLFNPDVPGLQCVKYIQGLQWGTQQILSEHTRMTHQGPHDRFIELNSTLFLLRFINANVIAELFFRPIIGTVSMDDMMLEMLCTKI
# SF1 AF2mut Luc – nonselective inhibitor or artifact in SF-1 mutant DAX1 counter-screen | AID 652136 | HEK293 StAR-luciferase, SF-1 AF2 mutant, luminescence | inhibition, % at 6.8 µM | 2,400 compounds, 78% hits | shares compounds with DAX1 inh-2;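 active = inhibition above the mean of all tested compounds plus 3 SD, cut at about 3% in these data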
# LXRb hcDAF ctr – counter-screen for hcDAF-12 agonists: agonists of human LXR-beta; shares compounds with hcDAF12 agonist; HEK293 Gal4-LXR tk-luc reporter, luminescence, 24 h; normalized: DMSO 0%, positive control 100%; activation, % at 6.8 µM; 3,400 tested, under 10 active; AID 743027;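 active = mean percent activation of the reporter above a cutoff set as the average over tested compounds plus their standard deviation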
# hcDAF12 conf – hcDAF-12 agonism, confirmation assay; shares compounds with hcDAF12 agonist; HEK293 hcDAF-12 lit1-tk-luc reporter, luminescence; % of Δ7-dafachronic acid response; activation, % at 6.8 µM; 3,400 compounds, 61% hits; AID 743032;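 active = mean activation across triplicate tests above the threshold derived from the earlier primary screen, cut at about 5.5% in these data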
# hgDAF12 ag – confirmation of H. glycines DAF-12 agonists; AID 743050; 3,300 compounds, 80% hits; activation, % at 6.8 µM; shares compounds with hgDAF12 agonist; HEK293 GAL4-hgDAF12 luciferase reporter, agonist mode; percent of butyrate response;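 active = mean activation over triplicate wells above the hit cutoff derived from the earlier primary screen, cut at about 11% in these data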
# LXR ag 2 – LXR-beta agonism as DAF-12 counter-screen; shares compounds with hgDAF12 agonist; HEK293 Gal4-LXR luciferase reporter, 24 h; activation, % at 6.8 µM; 3,300 tested, under 10 active; AID 743051;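 active = mean activation of the triplicate above a set limit carried over from the primary screen, none filed active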
# Numbers stand for hits; . = inactive; / = no result given. Shown are actives, neighbours in structure and some others; about 4.8% of the full set was active somewhere.
SMILES,ssDAF12 agonist,hgDAF12 agonist,SMARCA2 act,DAX1 inh-1,DAX1 inh-2,hcDAF12 agonist,DAX1 inh confirm,SF1 AF2mut Luc,hgDAF12 ag,LXR ag 2,others
CCc1ccc(OCC(=O)O/N=C(\N)c2ccncc2)cc1,.,.,.,.,.,.,/,/,/,/,
CC(=O)c1ccc(-c2cnc3c(NC=O)cc(-c4ccc(C(=O)N5CCOCC5)cc4)cn23)cc1,.,.,.,/,.,.,/,/,/,/,
CCOC(=O)C1=C(C)N(C)C(=O)NC1c1c(O)ccc2ccccc12 (configuration not stated),.,.,.,.,.,.,/,/,/,/,
Cc1ccc(N(Cc2cc3ccc(C)cc3[nH]c2=O)S(=O)(=O)c2ccccc2)c(C)c1,.,.,.,.,.,.,/,/,/,/,
COc1ccc(CCN2CCCC(CN(C)C(=O)c3ccoc3)C2)cc1 (configuration not stated),.,13,.,.,10,7.2,8.8,5.5,/,/,LXRb hcDAF ctr=.;hcDAF12 conf=.
CNc1ccc(C=C2C=Cc3ccccc32)cc1,.,15,.,4.7,7.3,9.1,17,7.2,/,/,LXRb hcDAF ctr=.;hcDAF12 conf=11
N/C(=N\OC(=O)c1ccccc1Cl)c1ccccc1,3.3,18,.,.,6.1,17,19,11,/,/,LXRb hcDAF ctr=.;hcDAF12 conf=26
COc1ccc(C=NNc2nc3ccccc3s2)cc1,0.9,17,.,.,11,14,22,12,16,.,LXRb hcDAF ctr=.;hcDAF12 conf=13
CCn1nc(C(=O)Nc2ccc3c(c2)OCCO3)c2ccccc2c1=O,.,.,.,.,.,.,/,/,/,/,
COc1ccc(Oc2nccc(OC)c2C#N)cc1,.,.,.,.,.,.,/,/,/,/,
CC(=O)Nc1nc(C2COc3ccccc3O2)cs1 (configuration not stated),.,14,.,.,5.8,6.7,11,5.1,15,.,LXRb hcDAF ctr=.;hcDAF12 conf=6.1
CCc1ccc(NC(=O)COc2coc(CN3CCN(c4ccccc4)CC3)cc2=O)cc1,.,.,.,.,.,.,/,/,/,/,
Nc1cc(Cl)ccc1Oc1ccc(Cl)cc1,.,.,.,.,.,.,/,/,/,/,
COc1ccc(C(=O)NNC(=O)c2ccncc2)cc1,.,.,.,.,.,.,/,/,/,/,
CCOC(=O)C(=C1Nc2ccccc2N1)n1c(-c2cccnc2)nc2ccccc21,.,15,.,/,5.1,.,7.7,4.4,13,.,
O=C(Nc1nsc(-c2ccccc2)n1)c1cccs1,.,14.7,.,.,4.5,.,7.9,4.5,15.8,.,
CCC(C)c1ccc(NC(=O)c2cccs2)cc1 (configuration not stated),1.7,19,.,.,7.2,8.2,19,6.4,20,.,LXRb hcDAF ctr=.;hcDAF12 conf=7.8
Cc1ccc(/C(N)=N/OC(=O)c2cccs2)cc1,1.0,20.6,.,.,6.5,11.6,5.9,5.1,16.6,.,LXRb hcDAF ctr=.;hcDAF12 conf=.
CCOc1ccc(/C=N/NC(=O)Nc2ccccc2)cc1,.,19,.,.,6.6,.,9.2,5.2,20,.,
Brc1ccc2nc(-c3c[nH]c4ccccc34)cn2c1,.,22,.,6.2,8.8,11,18,8.5,21,.,LXRb hcDAF ctr=.;hcDAF12 conf=9.6
O=C(Nc1ccccc1)c1ccc(-c2ccccc2)s1,.,14.2,.,.,5.4,.,12.1,8.5,16.8,.,
CCn1c(C)cc(C(=O)CSc2nnnn2C2CCCC2)c1C,.,13.4,.,.,9.6,.,12.6,7.4,16.9,.,
NNc1ncnc2c1cnn2-c1ccccc1,.,.,.,.,.,.,/,/,/,/,
Cc1cc(C)n(-c2cc(N3CCN(S(=O)(=O)c4ccc5ccccc5c4)CC3)ccc2[N+](=O)[O-])n1,.,.,.,.,.,.,/,/,/,/,
Cc1ccn2c(Cc3ccccc3)c(-c3ccc(Br)cc3)nc2c1,.,16.9,.,.,8.4,.,5.3,.,.,.,
SMILES,ssDAF12 agonist,hgDAF12 agonist,SMARCA2 act,DAX1 inh-1,DAX1 inh-2,hcDAF12 agonist,DAX1 inh confirm,SF1 AF2mut Luc,hgDAF12 ag,LXR ag 2,others
c1ccc(-c2noc(-c3ccc4c(c3)OCO4)n2)cc1,1.2,21.6,.,.,5.0,6.3,18.4,7.7,19.3,.,
O=C(Cn1cnc2ccccc2c1=O)NCCC(=O)Nc1ccc2c(c1)OCCO2,.,.,.,.,.,.,/,/,/,/,
Cc1ccc(S(=O)(=O)N(C)CC(=O)NNC(=O)Cc2ccccc2F)cc1,.,.,.,.,.,.,/,/,/,/,
Cc1ccc(-c2nc(Nc3ccccc3)n[nH]2)cc1,1.4,14.4,.,.,6.2,12.2,23.0,11.4,21.7,.,LXRb hcDAF ctr=.;hcDAF12 conf=13.1
CN(Cc1ccon1)Cc1cn(Cc2ccccc2)nc1-c1ccc2c(c1)OCO2,.,.,.,.,.,.,/,/,/,/,
O=c1[nH]c2ccc(S(=O)(=O)N3CCN(c4ccccc4F)CC3)cc2s1,.,.,.,.,.,.,/,/,/,/,
C(=C\c1ccccc1)/C=N/Nc1nc2ccccc2s1,2.2,19,.,5.7,5.3,16,14,11,20,.,LXRb hcDAF ctr=.;hcDAF12 conf=9.6
C(=NOCc1ccccc1)c1ccccn1,.,16.7,.,.,6.0,.,6.1,2.9,14.5,.,
CSCc1ccc(C(=O)Nc2ccc(C(N)=O)cc2)cc1,.,13.3,.,.,5.3,.,9.6,5.0,13.1,.,
O=C(NCc1ccc2c(c1)OCO2)c1cccc2c1C(=O)N(C1CCCCC1)C2,.,.,.,.,.,.,/,/,/,/,
CC(=O)Oc1ccc(/C=N/NC(=S)Nc2ccccc2)cc1,.,17,.,.,5.0,.,15,8.4,16,.,
Cc1cccc(-n2ncc3c(NC(C)C)ncnc32)c1,.,16.7,.,.,6.6,.,11.4,8.2,17.9,.,
COc1ccccc1NC(=S)N/N=C/c1ccc(O)cc1,.,18.7,.,.,5.5,6.1,15.6,8.4,19.7,.,
Cc1cc(C)c2c(N=CN(C)C)c(C(=O)N3CCN(c4ncccn4)CC3)sc2n1,.,.,.,.,.,.,/,/,/,/,
COc1ccc(NC(=O)[C@@H]2CCCN2S(=O)(=O)c2cccc3cccnc23)cc1,.,.,.,.,.,.,/,/,/,/,
CC(C)Nc1ncnc2c1cnn2-c1ccccc1,.,16.8,.,.,5.4,.,7.2,4.2,12.2,.,
